# Data as given in PubChem BioAssay (Tox21).
# Values joined by “and” are separate entries in the source; they are usually repeats but may differ in a detail not shown here. Equal values may be shown once. Records with an inconclusive call do not appear. Where a call stands in place of a potency, no number is given. A structure can be active in one record and inactive in another. Active and inactive are the calls of the source. Unless noted, calls come from the whole dose curve.
# Experiments:
# [1] = Nuclear factor erythroid 2-related factor 2/antioxidant responsive element (Nrf2/ARE) small molecule agonists: luciferase reporter gene qHTS assay in human keratinocytes (AID 1919969); note: nearly all actives have a fitted effect of over 35% in size; note: potency is the fitted concentration of half-maximal effect
# [2] = target: Gonadotropin-releasing hormone receptor (Homo sapiens) (UniProt P30968); assay: Human gonadotropin-releasing hormone receptor (GnRHR) small molecule agonists, calcium flux assay in GnRHR-HEK293 cells (AID 1920063); note: nearly all actives have a fitted effect of over 35% in size
# Procedure, shortened: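 Calcium flux, agonist mode, human GnRHR stably integrated in HEK293; dye 1 h at 37 C before compound; Ex/Em=480/540 kinetic read, 3 min; 15 concentrations, triplicate.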
# [3] = target: KiSS-1 receptor (Homo sapiens) (UniProt Q969F8); assay: Human kisspeptin (KISS1R) small molecule agonists, calcium flux assay in KISS1R-HEK293 cells (AID 1920064; active = well fitted activation curve with a large enough effect in the repeat runs)
# Procedure, shortened: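 Triplicate 15-concentration series were applied to dye-loaded human KISS1R HEK293 cells, and agonist-evoked calcium fluorescence was captured for 3 min.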
# [4] = G protein-coupled receptor (GPCR) small molecule agonists, calcium flux assay: HEK293 wild type cell line counter screen (AID 1920065)
# Procedure, shortened: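 Non-specific calcium responders were flagged by adding DMSO-dissolved compounds to dye-loaded cells and reading 480/540 nm fluorescence each second for 3 min; ATP served as positive control.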
# [5] = p53 small molecule agonists, cell-based qHTS assay with human liver microsomes (AID 1963577);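 note: p53 response element beta-lactamase reporter cells with liver microsomes plus NADPH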
# Procedure, shortened: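 Steps: plate p53RE-bla cells, incubate 5 h at 37 C; add compound in DMSO; add microsomes (0.5 mg/mL final) and NADPH (0.5 mg/mL final); incubate 16 h at 37 C; add LiveBLAzer, 2 h RT; read fluorescence.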
# [6] = p53 small molecule agonists, cell-based qHTS assay with rat liver microsomes (AID 1963578)
# Procedure, shortened: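 Metabolic activation is supplied by rat liver microsomes with NADPH (each 0.5 mg/mL final). p53RE-bla cells incubate with compound 16 h at 37 C; reporter activity is measured by LiveBLAzer fluorescence.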
# [7] = p53 small molecule agonists, cell-based qHTS assay with human liver microsomes: qHTS cell viability counter screen (AID 1963579); note: nearly all actives have a fitted effect of over 45% in size
# Procedure, shortened: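 After the 460/530 nm beta-lactamase read, CellTiter-Glo was added to the same wells and luminescence measured after 30 min at room temperature, giving viability of p53RE-bla cells treated 16 h with compounds plus microsomes and NADPH.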
# [8] = p53 small molecule agonists, cell-based qHTS assay with rat liver microsomes: qHTS cell viability counter screen (AID 1963580); note: nearly all actives have a fitted effect of over 45% in size
# Procedure, shortened: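 Cytotoxicity counter screen: intracellular ATP measured by CellTiter-Glo luminescence in the same wells as the beta-lactamase reporter read, on HCT-116 p53RE-bla cells exposed 16 h at 37 C to compounds with rat liver microsomes and NADPH, each 0.5 mg/mL final.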
# [9] = target: 5-hydroxytryptamine receptor 2A (Homo sapiens) (UniProt P28223); assay: 5-hydroxytryptamine receptor 2A (HTR2A) small molecule antagonists, cell-based qHTS assay (AID 1963586); note: nearly all actives have a fitted effect of over 45% in size
# Procedure, shortened: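 CHO cells stably expressing human HTR2A were plated for 18 h at 37 C, then loaded with calcium dye for 1 h. Compounds were preincubated 5 min at room temperature before DOI (4 nM solution) was added. Kinetic fluorescence was read for 3 min.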
# [10] = target: 5-hydroxytryptamine receptor 2A (Homo sapiens) (UniProt P28223); assay: 5-hydroxytryptamine receptor 2A (HTR2A) small molecule agonists, cell-based qHTS assay (AID 1963587); note: nearly all actives have a fitted effect of over 30% in size; note: potency is the fitted concentration of half-maximal effect
# Procedure, shortened: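 CHO cells stably expressing human HTR2A, plated 18 h, loaded with calcium dye 1 h at 37 C. Agonist mode: compounds added and intracellular calcium fluorescence recorded kinetically for 2 min at 1 sec intervals.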
# [11] = target: Muscarinic acetylcholine receptor M1 (Homo sapiens) (UniProt P11229); assay: Cholinergic receptor muscarinic 1 (CHRM1) small molecule antagonists, cell-based qHTS assay (AID 1963588); note: nearly all actives have a fitted effect of over 40% in size
# Procedure, shortened: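 Compounds were tested at 15 concentrations in three independent runs. Dye-loaded CHRM1-CHO cells were exposed 5 min at room temperature before stimulation by acetylcholine added at 50nM. Intracellular calcium was read kinetically on FDSS for 3 min.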
# [12] = target: Muscarinic acetylcholine receptor M1 (Homo sapiens) (UniProt P11229); assay: Cholinergic receptor muscarinic 1 (CHRM1) small molecule agonists, cell-based qHTS assay (AID 1963589); note: nearly all actives have a fitted effect of over 35% in size
# Procedure, shortened: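 qHTS, 15-point titration, 3 independent runs: compounds pin-transferred onto dye-loaded CHRM1-CHO cells (human M1), calcium fluorescence followed every second to detect agonism.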
# [13] = cAMP Responsive Elements (CRE) small molecule agonists, cell-based qHTS assay (AID 1963590)
# Procedure, shortened: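 Quantitative HTS for CRE agonists: HEK 293T CRE-bla cells, overnight plating, 3 h compound incubation at 37 C/5% CO2, then 2 h room-temperature LiveBLAzer B/G FRET substrate loading.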
# [14] = cAMP Responsive Elements (CRE) small molecule antagonists, cell-based qHTS assay (AID 1963591; active = well fitted inhibition curve with a large enough effect in the signal ratio in the repeat runs, not every such curve was filed as active; the % refers to the signal ratio; note: potency is the fitted concentration of half-maximal effect)
# Procedure, shortened: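 Fluorescence intensity from cleaved LiveBLAzer B/G substrate (2 h, room temperature) quantified CRE-bla activity in HEK 293T cells exposed 3 h to compound with 0.25 uM final NKH477.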
# [15] = target: Beta-2 adrenergic receptor (Homo sapiens) (UniProt P07550); assay: Adrenergic beta2 receptor (ADRB2) small molecule antagonists, cell-based qHTS assay (AID 1963592); note: series mostly up to about 92 µM; nearly all actives have a fitted effect of over 50% in size
# Procedure, shortened: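 Assay format: CHO-ADRB2 cells, 18-20hr seeding at 37C/5% CO2, then compound plus 1nM isoproterenol agonist mix for 0.5hr RT. Homogeneous time-resolved fluorescence cAMP detection after 1hr, expressed as 665/615 nm ratio.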
# [16] = target: Beta-2 adrenergic receptor (Homo sapiens) (UniProt P07550); assay: Adrenergic beta2 receptor (ADRB2) small molecule agonists, cell-based qHTS assay (AID 1963593);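 note: CHO cells stably overexpressing human ADRB2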
# Procedure, shortened: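 CHO cells stably over-expressing ADRB2 were plated overnight at 37C, then dosed with compounds plus a stimulation mix containing 100uM IBMX and 25uM Ro-20-1724 for 0.5hr at room temperature. cAMP was measured by HTRF competition, 1hr.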
# [17] = target: D(2) dopamine receptor (Homo sapiens) (UniProt P14416); assay: Dopamine D2 receptor (DRD2) small molecule agonists, cell-based qHTS assay (AID 1963594); note: nearly all actives have a fitted effect of over 35% in size
# Procedure, shortened: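 HEK293 cells stably expressing human DRD2, pre-treated with PDE inhibitor Ro20-1724 (0.1 mM final) and compound 10 min at room temperature, then stimulated with NKH477 (200nM […]) for 30 min. cAMP read by HTRF (665/620 nm).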
# [18] = target: D(2) dopamine receptor (Homo sapiens) (UniProt P14416); assay: Dopamine D2 receptor (DRD2) small molecule antagonists, cell-based qHTS assay (AID 1963595; active = well fitted inhibition curve with a large enough effect in the signal ratio in the repeat runs, with a control signal flat; the % refers to the signal ratio)
# Procedure, shortened: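 HEK293 cells stably expressing DRD2, preincubated with 0.1 mM Ro20-1724 and compounds 10 min, were stimulated with 200 nM NKH477 plus 12 nM quinpirole for 30 min at room temperature; cAMP measured by HTRF (665/620 nm).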
# [19] = p53 small molecule agonists, cell-based qHTS assay: qHTS cell viability counter screen (AID 1963581); note: nearly all actives have a fitted effect of over 45% in size
# Procedure, shortened: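 Multiplexed with the reporter read, a CellTiter-Glo step (30 min, room temperature) gauges ATP-based viability of HCT-116 p53RE-bla cells after 16 h compound incubation at 37 C.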
# [20] = p53 small molecule agonists, cell-based qHTS assay (AID 1963582; active = well fitted activation curve with a large enough effect in the signal ratio in the repeat runs, not every such curve was filed as active; the % refers to the signal ratio)
# Procedure, shortened: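 Beta-lactamase reporter cells (p53RE-bla) treated with compounds for 16 h at 37 C; FRET substrate, 2 h, room temperature; fluorescence intensity.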
# Beta-2 adrenergic receptor (Homo sapiens), sequence (P07550 whole entry, looked up): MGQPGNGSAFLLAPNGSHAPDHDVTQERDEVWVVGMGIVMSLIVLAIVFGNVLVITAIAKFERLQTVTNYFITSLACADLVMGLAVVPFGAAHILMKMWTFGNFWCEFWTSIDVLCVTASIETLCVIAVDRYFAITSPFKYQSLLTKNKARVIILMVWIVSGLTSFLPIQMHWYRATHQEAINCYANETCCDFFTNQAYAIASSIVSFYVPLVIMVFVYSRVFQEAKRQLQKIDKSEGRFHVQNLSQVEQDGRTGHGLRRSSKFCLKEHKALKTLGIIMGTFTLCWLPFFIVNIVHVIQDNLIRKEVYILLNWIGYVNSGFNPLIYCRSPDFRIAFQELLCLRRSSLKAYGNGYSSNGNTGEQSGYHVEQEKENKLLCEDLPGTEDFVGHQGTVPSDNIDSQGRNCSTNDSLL
# KiSS-1 receptor (Homo sapiens), sequence (Q969F8 whole entry, looked up): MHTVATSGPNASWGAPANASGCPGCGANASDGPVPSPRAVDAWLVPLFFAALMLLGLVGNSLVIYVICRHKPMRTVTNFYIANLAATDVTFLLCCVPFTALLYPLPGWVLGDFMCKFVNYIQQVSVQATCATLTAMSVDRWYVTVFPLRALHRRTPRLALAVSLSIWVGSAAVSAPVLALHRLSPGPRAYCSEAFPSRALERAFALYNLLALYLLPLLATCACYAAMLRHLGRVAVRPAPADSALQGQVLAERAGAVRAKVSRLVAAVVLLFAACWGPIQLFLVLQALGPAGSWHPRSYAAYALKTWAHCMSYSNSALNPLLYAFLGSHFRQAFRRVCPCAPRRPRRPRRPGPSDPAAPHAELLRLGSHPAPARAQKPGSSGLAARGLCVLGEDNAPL
# Muscarinic acetylcholine receptor M1 (Homo sapiens), sequence (P11229 whole entry, looked up): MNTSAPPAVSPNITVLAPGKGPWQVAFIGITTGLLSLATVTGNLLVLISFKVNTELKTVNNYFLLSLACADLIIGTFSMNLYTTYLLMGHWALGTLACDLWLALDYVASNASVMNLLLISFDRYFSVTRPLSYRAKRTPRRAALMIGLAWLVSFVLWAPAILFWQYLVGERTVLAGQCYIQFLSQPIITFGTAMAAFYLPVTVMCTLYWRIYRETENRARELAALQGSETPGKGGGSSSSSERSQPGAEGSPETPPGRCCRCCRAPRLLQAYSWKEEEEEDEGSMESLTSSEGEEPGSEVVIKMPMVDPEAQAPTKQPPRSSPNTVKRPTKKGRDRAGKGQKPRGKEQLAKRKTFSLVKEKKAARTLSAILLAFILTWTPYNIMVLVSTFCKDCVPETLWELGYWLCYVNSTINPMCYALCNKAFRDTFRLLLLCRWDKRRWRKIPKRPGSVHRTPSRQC
# Gonadotropin-releasing hormone receptor (Homo sapiens), sequence (P30968 whole entry, looked up): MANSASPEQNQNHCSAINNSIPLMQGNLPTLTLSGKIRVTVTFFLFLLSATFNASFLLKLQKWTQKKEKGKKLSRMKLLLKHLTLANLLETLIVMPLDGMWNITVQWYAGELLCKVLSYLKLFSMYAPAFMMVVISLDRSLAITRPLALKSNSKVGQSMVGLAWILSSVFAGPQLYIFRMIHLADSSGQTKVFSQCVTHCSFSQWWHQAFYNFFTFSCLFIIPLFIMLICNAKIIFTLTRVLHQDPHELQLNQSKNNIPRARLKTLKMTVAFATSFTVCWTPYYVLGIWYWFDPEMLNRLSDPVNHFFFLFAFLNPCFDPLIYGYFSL
# D(2) dopamine receptor (Homo sapiens), sequence (P14416 whole entry, looked up): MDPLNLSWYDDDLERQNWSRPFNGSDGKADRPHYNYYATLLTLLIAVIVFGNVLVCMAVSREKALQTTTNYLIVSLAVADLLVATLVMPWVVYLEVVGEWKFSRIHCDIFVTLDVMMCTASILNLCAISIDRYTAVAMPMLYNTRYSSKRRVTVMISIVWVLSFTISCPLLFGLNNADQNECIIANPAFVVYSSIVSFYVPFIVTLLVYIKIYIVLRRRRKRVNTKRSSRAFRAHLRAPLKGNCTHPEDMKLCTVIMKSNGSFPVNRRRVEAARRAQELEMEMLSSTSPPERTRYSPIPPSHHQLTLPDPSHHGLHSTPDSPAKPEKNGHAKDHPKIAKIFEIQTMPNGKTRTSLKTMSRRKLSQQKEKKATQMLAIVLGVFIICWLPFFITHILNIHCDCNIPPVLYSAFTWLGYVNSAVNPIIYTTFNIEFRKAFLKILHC
# 5-hydroxytryptamine receptor 2A (Homo sapiens), sequence (P28223 whole entry, looked up): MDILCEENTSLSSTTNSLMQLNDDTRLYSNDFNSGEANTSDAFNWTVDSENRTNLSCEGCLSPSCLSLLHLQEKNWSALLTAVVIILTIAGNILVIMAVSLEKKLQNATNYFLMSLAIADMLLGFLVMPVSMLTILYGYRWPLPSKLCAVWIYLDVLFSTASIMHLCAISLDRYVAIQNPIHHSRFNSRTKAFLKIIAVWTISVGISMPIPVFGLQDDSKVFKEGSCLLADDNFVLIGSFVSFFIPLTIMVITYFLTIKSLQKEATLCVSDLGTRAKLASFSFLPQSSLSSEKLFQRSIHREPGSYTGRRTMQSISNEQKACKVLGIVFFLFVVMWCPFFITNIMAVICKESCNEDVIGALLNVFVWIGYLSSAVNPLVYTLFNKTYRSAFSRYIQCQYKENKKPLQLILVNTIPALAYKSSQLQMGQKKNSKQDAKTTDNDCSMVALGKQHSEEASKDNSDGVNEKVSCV
Compound,Potency [1],Potency [2],Potency [3],Potency [4],Potency [5],Potency [6],Potency [7],Potency [8],Potency [9],Potency [10],Potency [11],Potency [12],Potency [13],Potency [14],Potency [15],Potency [16],Potency [17],Potency [18],Potency [19],Potency [20]
Cc1c(COC(=O)[C@@H]2[C@H](/C=C(\Cl)C(F)(F)F)C2(C)C)cccc1-c1ccccc1,53.2 µM (active) and 27.2 µM (active),inactive,inactive,inactive,inactive,inactive,inactive,inactive,inactive,38 µM (active) and inactive,inactive,inactive,inactive,inactive,inactive,inactive,inactive,inactive,,
O=c1ssc(Cl)c1Cl,24.3 µM (active),inactive,inactive,inactive,inactive,inactive,inactive,inactive,inactive,inactive,inactive,inactive,inactive,inactive,inactive,inactive,inactive,inactive,inactive,inactive
C[C@@H]1C[C@@H]([C@H](O)CC2CC(=O)NC(=O)C2)C(=O)[C@@H](C)C1,inactive,inactive,inactive,inactive,inactive,inactive,inactive,inactive,,,,,inactive,8.58 µM (active) and 8.3 µM (active) and 2.66 µM (active),inactive,,inactive,inactive,inactive,inactive
Clc1ccc(CCC(Cn2ccnc2)Sc2c(Cl)cccc2Cl)cc1 (stereo not drawn),13.3 µM (active),inactive,inactive,inactive,inactive,inactive,inactive,inactive,,inactive,inactive,inactive,,,inactive,,inactive,,,
O=[N+]([O-])c1ccc(O)c([N+](=O)[O-])c1,inactive,inactive,inactive,inactive,inactive,inactive,inactive,,inactive,inactive,inactive,inactive,,,,,inactive,inactive,inactive,inactive
Clc1cc(Cl)c(-c2cc(Cl)c(Cl)cc2Cl)cc1Cl,inactive,inactive,inactive,inactive,inactive,inactive,inactive,inactive,inactive,inactive,inactive,inactive,inactive,,inactive,,inactive,inactive,inactive,inactive
ClC1=C(Cl)C2(Cl)C(CBr)CC1(Cl)C2(Cl)Cl (stereo not drawn),inactive,inactive,inactive,inactive,inactive,inactive,inactive,inactive,inactive,inactive,,inactive,inactive,,inactive,inactive,,inactive,inactive,inactive
CCOc1cc(Oc2ccc(C(F)(F)F)cc2Cl)ccc1[N+](=O)[O-],inactive,inactive,inactive,inactive,inactive,inactive,inactive,inactive,inactive,inactive,inactive,inactive,,,inactive,,inactive,inactive,inactive,inactive
